Among the data in PubChem BioAssay (Tox21) are Potency and outcome values, retold here.

Assay [1] can be described thus: A CellTox Green Cytotoxicity Assay to monitor cytotoxicity in HepG2 cells - 8 hour (AID 1224890). Also: nearly all actives have a fitted effect of over 45% in size. The essentials:
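Measurements at 0, 8, 16, 24, 32 and 40 h of treatment captured CellTox Green fluorescence in HepG2 cells that had been co-plated with reagent and preincubated 5 h at 37 C/5% CO2.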

A short description of assay [2]: qHTS assay to identify small molecule antagonists of the estrogen receptor alpha (ER-alpha) signaling pathway using the BG1 cell line in the presence of 0.1 nM 17-beta-estradiol - cell viability counter screen (AID 1259241). Also: nearly all actives have a fitted effect of over 40% in size. A digest of the protocol:
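In this screen, hormone-deprived VM7Luc4E2 cells were seeded at 4,000 per well, dosed with compound and 0.1 nM estradiol final, and incubated 22 hr at 37C and 5% CO2; fluorogenic live-cell protease signal reported viability.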

Assay [3] in a line: qHTS assay to identify small molecule antagonists of the androgen receptor (AR) signaling pathway using the MDA cell line in the presence of 0.5 nM R1881 - cell viability counter screen (AID 1259242). Also: nearly all actives have a fitted effect of over 45% in size. Also: potency is read from the fitted curve at half-maximal effect. A digest of the protocol: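 Concentration-response screen of compounds for toxicity in MDA-kb2 reporter cells: 16 hr at 37C with 0.5 nM R1881, endpoint live-cell protease fluorescence measured in the reporter wells.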

Assay [4] concerns the target Estrogen receptor (Homo sapiens) (UniProt P03372). Put plainly: qHTS assay to identify small molecule antagonists of the estrogen receptor alpha (ER-alpha) signaling pathway using the BG1 cell line in the presence of 0.1 nM 17-beta-estradiol (AID 1259244). Also: nearly all actives have a fitted effect of over 50% in size. Also: potency is read from the fitted curve at half-maximal effect. A digest of the protocol: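 Compounds were tested against 0.1 nM (final) 17beta-estradiol in VM7Luc4E2 cells, which express full-length ER-alpha and an ERE-luciferase reporter; luminescence was recorded following 22 h exposure.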
(In general: Quantitative high-throughput screening tests each substance at several concentrations.)

A short description of assay [5]: qHTS assay to identify small molecule HDAC inhibitors (AID 1259364).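 Also: wild-type HCT-116 cells with endogenous class I/II HDAC activity; top concentration of the series differs between compounds; nearly all actives have a fitted effect of over 45% in size.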 A digest of the protocol:
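Screening used wild-type human colon HCT-116 cells incubated overnight, dosed with compounds for 2 hours, and assayed with a homogeneous luminogenic HDAC I/II reagent for 30 minutes at room temperature.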

A short description of assay [6]: qHTS assay to identify small molecule HDAC inhibitors - cell viability counter screen (AID 1259365). Also: series mostly up to about 92 µM; nearly all actives have a fitted effect of over 50% in size. The essentials: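 Measured quantity is CellTiter-Glo luminescence from wild-type HCT-116 cells after compound incubation of 2hr at 37C, 5% CO2; reagent developed 30min at room temperature.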
Assay [7] in a line: qHTS assay to identify small molecule agonists of the sonic hedgehog signaling (Shh) pathway - cell viability counter screen (AID 1259366). Also: nearly all actives have a fitted effect of over 50% in size. The essentials:
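In quantitative high-throughput format, 3T3 Gli1-Luc cells were exposed to compounds for 24hr and multiplexed for viability using CellTiter-Fluor, incubated 1hr at 37C before the fluorescence read.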

Assay [8] is described as follows: qHTS assay to identify small molecule antagonists of the sonic hedgehog signaling (Shh) pathway - cell viability counter screen (AID 1259367). Also: nearly all actives have a fitted effect of over 55% in size. The essentials:
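Conditioned medium drove Shh signaling in 3T3 Gli1-Luc cells exposed to compounds at 37C and 5% CO2. Viability was determined from CellTiter-Fluor fluorescence, with reagent incubated 1 hr after 23 hr of treatment.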

The nature of assay [9]: qHTS assay to identify small molecule phospholipidosis (PLD) inducers (AID 1259344; active = well fitted curve in the direction sought with a large enough effect; an effect the other way counts as inactive or inconclusive). A digest of the protocol:
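After 4 h attachment on collagen I, HepG2 cells were dosed with compound alongside LipidTOX Red, kept 24 h at 37 C, fixed, and imaged for lamellar phospholipid pits.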

Values without a mark were called inactive. Records with an inconclusive call do not appear. Activity calls are given as the source filed them. Unless noted, calls follow the shape of the dose curve; as a rule, active = well fitted curve in the direction sought with a large enough effect in the repeat runs; inconclusive = weak or mixed curves; inactive = no such curve, though single readings can be large; an effect the other way counts as inactive or inconclusive.

Estrogen receptor (Homo sapiens), sequence (P03372 whole entry, looked up): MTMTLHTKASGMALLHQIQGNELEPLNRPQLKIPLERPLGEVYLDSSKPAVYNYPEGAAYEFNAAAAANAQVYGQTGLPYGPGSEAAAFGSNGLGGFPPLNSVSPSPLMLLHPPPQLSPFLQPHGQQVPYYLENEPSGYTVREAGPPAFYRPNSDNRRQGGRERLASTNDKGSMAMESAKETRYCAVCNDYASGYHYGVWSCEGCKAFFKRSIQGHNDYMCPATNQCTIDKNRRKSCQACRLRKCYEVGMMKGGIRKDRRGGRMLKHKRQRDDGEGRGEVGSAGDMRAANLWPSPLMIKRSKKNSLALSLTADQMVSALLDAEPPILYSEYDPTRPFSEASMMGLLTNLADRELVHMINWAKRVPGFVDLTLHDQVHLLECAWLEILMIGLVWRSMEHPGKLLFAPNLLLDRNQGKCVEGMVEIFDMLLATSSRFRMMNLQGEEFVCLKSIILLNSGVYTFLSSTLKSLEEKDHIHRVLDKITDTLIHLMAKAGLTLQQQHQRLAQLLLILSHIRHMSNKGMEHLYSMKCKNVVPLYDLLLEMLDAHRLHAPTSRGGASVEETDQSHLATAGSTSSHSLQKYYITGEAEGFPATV

With `COC(=O)CC(=O)C(C)(C)C`, the Potency entry in assay [1], in [2], in [3], in assay [4], in assay [5] and in assay [6] was “inactive” in each case. Moreover, the Potency result in assay [7] and in [8] was “inactive” each time.

For `N#C/C(=C1/SC[C@@H](c2ccc(Cl)cc2Cl)S1)n1ccnc1`, the Potency entry in assay [1], in [2], in assay [3], in assay [5], in assay [6] and in assay [7] was “inactive” throughout. The Potency result in assay [8] is “inactive”. In assay [9], the result was inactive.

With `C=CC(C)(C)CC(=O)OC`, the Potency result in assay [1], in [2], in assay [3], in [5], in assay [6] and in assay [7] was “inactive” each time. Also, the Potency result in assay [8] was “inactive”.

`CC(C)(CCl)c1ccccc1`: the Potency result in [1], in [2], in [3], in [4], in [7] and in assay [8] was “inactive” throughout.

Regarding `COCC(O)CO` (centres undefined), the Potency entry in assay [1], in [2], in [3], in assay [4], in assay [6] and in assay [7] was “inactive” in each case. In [8], the Potency result was “inactive”.

With `N#C/C(=C1\SCC(c2ccccc2Cl)S1)n1ccnc1` (centres undefined), the Potency entry in assay [1], in assay [2], in assay [3], in assay [5], in assay [6] and in [7] was “inactive” each time. In assay [8], the Potency entry is “inactive”. In addition, the outcome in [9] was inactive.

In the case of `C/C=C(\C)C(=O)OCCC(C)CCC=C(C)C` (centres undefined), the Potency result in assay [1], in assay [2], in assay [3], in assay [5], in assay [6] and in [7] was “inactive” in each case.

With `Cn1c(=O)c2c(ncn2CC(=O)O)n(C)c1=O`, the Potency entry in assay [1], in assay [2], in [3], in [4], in [6] and in [7] was “inactive” throughout. In addition, in assay [8], the Potency entry was “inactive”.

In the case of `O=C(O)c1snc(Cl)c1Cl`, the Potency result in assay [1], in assay [2], in [3], in assay [5], in assay [6] and in assay [7] was “inactive” in each case. Further, in assay [8], the Potency result was “inactive”.

Regarding `CN(C(=O)C(Cl)Cl)c1ccc(OC(=O)c2ccco2)cc1`, the Potency result in assay [1], in [2], in assay [3], in assay [5], in assay [6] and in assay [7] was “inactive” in each case. Besides, the Potency result in assay [8] is “inactive”. Moreover, the molecule was classed as inactive in assay [9].

Regarding `OCC1CC=CCC1` (centres undefined), the Potency entry in assay [1], in assay [2], in assay [3], in [4], in assay [6] and in assay [7] was “inactive” each time. Besides, in assay [8], the Potency entry was “inactive”.

Take `CCCCCCCCCOC(C)=O`: the Potency result in [1], in [2], in [3], in [4], in assay [7] and in assay [8] was “inactive” in each case.

Take `CC(=O)Nc1ccc(N)cc1`: the Potency result in assay [1], in [2], in [3], in [4], in [6] and in [7] was “inactive” throughout. The Potency result in assay [8] was “inactive”.

Consider `CCCC1C(CC)=CC(CC)=CN1c1ccccc1` (centres undefined), for which the Potency result in assay [1], in assay [2], in assay [5], in assay [6] and in assay [7] was “inactive” throughout. Besides, in assay [3], the Potency was 48.6 µM (active).

As to `Cc1ccc(/C=N/n2c(-c3ccccc3)csc2=S)cc1`, the Potency entry in assay [1], in assay [2], in assay [3], in [5], in [6] and in assay [7] was “inactive” each time. In addition, in assay [8], the Potency entry is “inactive”. Also, in assay [9], the outcome was inactive.

`CC[C@@H]([C@H](C)O)n1ncn(-c2ccc(N3CCN(c4ccc(OC[C@@H]5CO[C@@](Cn6cncn6)(c6ccc(F)cc6F)C5)cc4)CC3)cc2)c1=O`: the Potency entry in assay [1], in assay [2], in assay [5], in [6], in [7] and in [8] was “inactive” in each case. Also, in assay [3], the Potency was 26.6 µM (active). The result in [9] was inactive.

With `CC(=O)Oc1ccc2c(c1)CC[C@@H]1[C@@H]2CC[C@]2(C)[C@@H](O)CC[C@@H]12`, the Potency result in assay [1], in assay [2], in [3], in assay [5], in assay [6] and in assay [7] was “inactive” throughout. The Potency result in [8] is “inactive”. Besides, the outcome in [9] was inactive.

With `CCCCN(CCCC)CCCOC(=O)c1ccc(N)cc1`, the Potency result in assay [1], in [2], in assay [3], in assay [5], in [6] and in assay [7] was “inactive” each time. The Potency entry in assay [8] was “inactive”. Further, the molecule was classed as inactive in [9].

In the case of `CCCCOC(=O)CCS`, the Potency entry in [1], in [2], in assay [3], in assay [5], in [7] and in assay [8] was “inactive” throughout. The Potency in assay [4] is 27.3 µM (active).

`O=C(OCCOCCO)c1ccccc1Nc1cccc(C(F)(F)F)c1`: the Potency entry in assay [1], in assay [2], in [3], in assay [6], in [7] and in assay [8] was “inactive” each time. In addition, in [9], the outcome was inactive.
